# PubChem BioAssay (EPA / NIEHS)
# Values joined by “and” are separate entries in the source; they are usually repeats but may differ in a detail not shown here. Identical values can stand only once. Some compounds were tested as several samples or in several runs, with calls that do not always agree. Active and inactive are the calls of the source. The calls were made as follows: active = hit-call score of the fitted dose curve at least 0.9, where 1 is the maximum; inactive = score below 0.9.
# Experiment: CCTE_Shafer_MEA_dev_spike_duration_mean: CCTE's Neural Network Formation Assay for Mean Spike Duration, Shafer Lab (AID 2284051);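 also: mean network spike duration pooled as area under curve over DIV 5 to 12 recordings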;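 as to AC50: potency for a decrease in mean network spike duration versus DMSO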
# How it was run: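 Rat cortical primary cultures, 48-well MEA (16 electrodes/well); compound from plating, renewed DIV 5, 9. Network spike duration (AxIS adaptive detector) recorded DIV 5/7/9/12, combined as trapezoidal AUC; loss direction vs DMSO.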
Structure (SMILES),outcome,AC50
O=S(=O)(O)C(F)(F)C(F)(F)C(F)(F)C(F)(F)C(F)(F)C(F)(F)F,inactive,
ClC1=C(Cl)[C@]2(Cl)[C@@H]3[C@@H]4C[C@@H]([C@H]5O[C@@H]45)[C@@H]3[C@@]1(Cl)C2(Cl)Cl,,23.9 µM (active)
Clc1ccc(C(c2ccccc2Cl)C(Cl)(Cl)Cl)cc1 (configuration not stated),,2.76 µM (active)
COc1ccc(O)c(C(C)(C)C)c1,inactive,
Oc1ccc(C(c2ccc(O)cc2)(C(F)(F)F)C(F)(F)F)cc1,inactive,9.95 µM (active)
O=S(=O)(O)C(F)(F)C(F)(F)C(F)(F)C(F)(F)F,inactive,50 µM (active)
ClC1=C(Cl)[C@]2(Cl)[C@@H]3[C@H]4C[C@H]([C@@H]5O[C@H]45)[C@@H]3[C@@]1(Cl)C2(Cl)Cl,inactive,
ClC1=C(Cl)[C@]2(Cl)[C@@H]3[C@@H](Cl)[C@H]4O[C@H]4[C@@H]3C1(Cl)C2(Cl)Cl,,25.9 µM (active)
NS(=O)(=O)C(F)(F)C(F)(F)C(F)(F)C(F)(F)C(F)(F)C(F)(F)C(F)(F)C(F)(F)F,inactive,23.3 µM (active)
c1cc2ccc3cccc4ccc(c1)c2c34,inactive,
CO/C=C(/C(=O)OC)c1ccccc1COc1cccc(C(F)(F)F)n1,,212 nM (active) and 454 nM (active)
ClC(Cl)=C(c1ccc(Cl)cc1)c1ccc(Cl)cc1,,3.8 µM (active)
CCC(C)(c1ccc(O)cc1)c1ccc(O)cc1,,10 µM (active)
O=C(O)C(F)(F)C(F)(F)C(F)(F)C(F)(F)C(F)(F)C(F)(F)C(F)(F)C(F)(F)F,inactive,
C=CC(N)=O,inactive,
O=C(O)C(F)(F)C(F)(F)C(F)(F)C(F)(F)C(F)(F)F,inactive,
CCOP(=S)(OCC)SCSC(C)(C)C,,13.9 µM (active) and 21.9 µM (active)

# Experiment: CCTE_Shafer_MEA_dev_network_spike_duration_std: CCTE's Neural Network Formation Assay for Standard Deviation of Network Spike Duration, Shafer Lab (AID 2284052);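 also: area under curve of spike duration SD across recording days 5 to 12; hits are decreases in network spike duration SD versus DMSO vehicle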
# How it was run: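 Rat cortical cultures, 1.5 x 10^5 cells/well, exposed continuously from plating to DIV 12 with media/compound renewal at DIV 5, 9. Spontaneous activity recorded DIV 5/7/9/12, AxIS adaptive spike detector; AUC across days; negative direction vs DMSO.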
Structure (SMILES),outcome,AC50
O=S(=O)(O)C(F)(F)C(F)(F)C(F)(F)C(F)(F)C(F)(F)C(F)(F)F,inactive,
ClC1=C(Cl)[C@]2(Cl)[C@@H]3[C@@H]4C[C@@H]([C@H]5O[C@@H]45)[C@@H]3[C@@]1(Cl)C2(Cl)Cl,,3.38 µM (active)
Clc1ccc(C(c2ccccc2Cl)C(Cl)(Cl)Cl)cc1 (configuration not stated),inactive,
COc1ccc(O)c(C(C)(C)C)c1,inactive,
Oc1ccc(C(c2ccc(O)cc2)(C(F)(F)F)C(F)(F)F)cc1,inactive,
O=S(=O)(O)C(F)(F)C(F)(F)C(F)(F)C(F)(F)F,inactive,
ClC1=C(Cl)[C@]2(Cl)[C@@H]3[C@H]4C[C@H]([C@@H]5O[C@H]45)[C@@H]3[C@@]1(Cl)C2(Cl)Cl,inactive,
ClC1=C(Cl)[C@]2(Cl)[C@@H]3[C@@H](Cl)[C@H]4O[C@H]4[C@@H]3C1(Cl)C2(Cl)Cl,inactive,
NS(=O)(=O)C(F)(F)C(F)(F)C(F)(F)C(F)(F)C(F)(F)C(F)(F)C(F)(F)C(F)(F)F,inactive,
c1cc2ccc3cccc4ccc(c1)c2c34,inactive,
CO/C=C(/C(=O)OC)c1ccccc1COc1cccc(C(F)(F)F)n1,,246 nM (active) and 245 nM (active)
CCC(C)(c1ccc(O)cc1)c1ccc(O)cc1,inactive,
O=C(O)C(F)(F)C(F)(F)C(F)(F)C(F)(F)C(F)(F)C(F)(F)C(F)(F)C(F)(F)F,inactive,
C=CC(N)=O,inactive,
O=C(O)C(F)(F)C(F)(F)C(F)(F)C(F)(F)C(F)(F)F,inactive,
CCOP(=S)(OCC)SCSC(C)(C)C,inactive,16.2 µM (active)
